Rab9 promoter act = qHTS Assay for Rab9 Promoter Activators; Huh7 Rab9 promoter-luciferase reporter, luminescence, 24 h; Potency, µM (doses to about 9.22 µM), for the others: at the highest dose activation, negative = inhibition, hits mostly activators; 320,000 compounds, 2.8% hits; AID 485297, 2010; note: % of control where 0% means no effect; nearly all actives have a fitted effect of over 60% in size
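Rab9 promoter-driven luciferase in stably transfected Huh7 cells; 1500 cells/well rested 2 h, exposed to compound in DMSO for 24 h at 37 °C, 5% CO2. Luminescence read 10 min after adding luciferase reagent at ambient temperature.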
SMN2 splice enh = qHTS Assay for Enhancers of SMN2 Splice Variant Expression; 210,000 compounds, 2.8% hits; AID 1458, 2008; Potency, µM (highest dose often 46.1 µM), inactives show at the top dose activity change, positive = activation, most hits filed as activators; HEK293 SMN2-luciferase splicing reporter, luminescence, 30-36 h; note: % of control where 0% means no effect; nearly all actives have a fitted effect of over 55% in size
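HEK293 cells carry an SMN2 minigene-luciferase reporter in which exon 7 inclusion puts luciferase in frame. Cells were seeded at 2000 cells/well, attached for 10-12 hours, then exposed to compounds for 30-36 hours at 37C before ONE-Glo luminescence.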
FLuc modulator = qHTS profiling assay for firefly luciferase inhibitor/activator using purifed enzyme and Km concentrations of substrates (counterscreen for miR-21 project); AID 588342, 2011; 360,000 compounds, 6.9% hits; Luciferin 4-monooxygenase (Photinus pyralis), P08659; Potency, µM (doses to about 57.5 µM), for inactives: top-dose activity change, negative = inhibition, hits mostly inhibitors; purified FLuc, Km substrates, luminescence inhibition;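 note: plate controls were vehicle for no effect and reference inhibitor for full effect; nearly all actives have a fitted effect of over 55% in size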
Target sequence (P08659 whole entry, looked up): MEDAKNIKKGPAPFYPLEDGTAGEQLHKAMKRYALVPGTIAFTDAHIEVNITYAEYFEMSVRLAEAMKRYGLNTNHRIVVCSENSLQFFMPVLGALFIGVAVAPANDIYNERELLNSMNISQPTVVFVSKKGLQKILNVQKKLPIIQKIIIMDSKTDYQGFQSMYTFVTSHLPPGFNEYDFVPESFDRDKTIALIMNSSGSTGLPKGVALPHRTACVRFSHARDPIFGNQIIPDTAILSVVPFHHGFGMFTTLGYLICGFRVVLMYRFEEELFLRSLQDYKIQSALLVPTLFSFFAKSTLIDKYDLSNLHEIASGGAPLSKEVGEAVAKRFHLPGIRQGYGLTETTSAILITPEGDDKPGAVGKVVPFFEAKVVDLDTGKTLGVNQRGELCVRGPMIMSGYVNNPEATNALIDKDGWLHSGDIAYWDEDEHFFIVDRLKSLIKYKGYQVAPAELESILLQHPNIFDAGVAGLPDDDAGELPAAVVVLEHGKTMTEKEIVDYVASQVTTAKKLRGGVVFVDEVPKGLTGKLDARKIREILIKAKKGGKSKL
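Biochemical qHTS of compounds, final roughly 60 µM downward over six points, against 10 nM purified firefly luciferase using Km concentrations of substrates (10 uM D-luciferin, 10 uM ATP) in Tris acetate pH 7.5 buffer; luminescence output.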
ELG1 genotox = qHTS screen for small molecules that induce genotoxicity in human embryonic kidney (HEK293T) cells expressing luciferase-tagged ELG1 | HEK293T ELG1-luciferase reporter, luminescence, 16 h | Potency, µM (series often up to 46 µM), for the others: at the top dose activity change, positive = activation, actives largely listed as activators | 330,000 compounds, 1.3% hits | AID 504466, 2011; note: % of control where 0% means no effect; nearly all actives have a fitted effect of over 60% in size
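ELG1-luciferase HEK293T cells, 2,000/well; compound pinned in; 16 hr, 37 °C, 5% CO2; ONE-Glo, 30 min RT; luminescence on CCD imager.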
ELG1 repair inh = qHTS screen for small molecules that inhibit ELG1-dependent DNA repair in human embryonic kidney (HEK293T) cells expressing luciferase-tagged ELG1 | HEK293T ELG1-luciferase reporter, luminescence, 16 h; DNA damage induced by 5-fluorouridine | Potency, µM (titrated, usually from 46.1 µM), for the others: at the top dose activity change, negative = inhibition, most hits filed as inhibitors | 330,000 compounds, 2.3% hits; note: % is set by controls: 0 for no effect and ±100 for the full control effect; nearly all actives have a fitted effect of over 55% in size
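Luminescence from the luciferase reporter, measured 30 min after ONE-Glo reagent at room temperature, was the read-out. Beforehand, 2,000 cells per well were exposed for 16 hr at 37 °C to 5-fluorouridine together with compound or vehicle.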
NPC1 prom act = qHTS Assay for NPC1 Promoter Activators; Huh7 NPC1 promoter luciferase reporter, 24 h; Potency, µM (doses to about 9.22 µM), inactives show top-dose activation, actives largely listed as activators; 320,000 compounds, 2.4% hits; note: % of control where 0% means no effect; nearly all actives have a fitted effect of over 60% in size
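Cells: Huh7 expressing luciferase under the NPC1 promoter, 1500/well. Seeded 2 h, compound added, incubated 24 h at 37 °C. Luciferase reagent, 10 min ambient, then luminescence.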
Active calls of the source: *; [ ] = dose if it differs, or a comment. Compounds with a hit are over-represented: about 9.2% of the library has one in this group of screens. Calls come from the whole dose curve; as a rule, active = well fitted curve in the direction sought with a large enough effect; inconclusive = small, poorly fitted or top-dose-only effect, or another doubt; inactive = no such curve, though single readings can be large; an effect the other way counts as inactive or inconclusive. Potency is the fitted concentration of half-maximal effect.

What do the screens show for `N#Cc1ccc(-c2nc3cc(Cl)ccc3c(=O)n2O)cc1`?
Rab9 promoter act: -1.6%; FLuc modulator: 1.3%; ELG1 genotox: -5.7%; ELG1 repair inh: 11.6µM*; NPC1 prom act: -4.8%

What do the screens show for `CCOc1cccc(/C=N/N=C/c2cccc(OCC)c2O)c1O`?
Rab9 promoter act: 12.1%; FLuc modulator: -11.3%; ELG1 genotox: 3.0%; ELG1 repair inh: 23.8%; NPC1 prom act: 14.5%

Results for O=C1COc2ccc(C(=O)CSc3ccccc3C(=O)O)cc2N1 ?
Rab9 promoter act: -7.0%; FLuc modulator: inconclusive; ELG1 genotox: -1.1%; ELG1 repair inh: 5.1%; NPC1 prom act: 4.7%

How did C[N+](C)(C)CC[N+]1(C)Cc2c(Cl)c(Cl)c(Cl)c(Cl)c2C1 do in these assays?
SMN2 splice enh: 0.0%

How did CCc1cc2c(=O)c(-c3ccc4c(c3)OCCO4)coc2cc1OC(=O)c1ccco1 do in these assays?
Rab9 promoter act: 2µM*; SMN2 splice enh: inconclusive; FLuc modulator: 1.07µM*; ELG1 genotox: 1.46µM*; ELG1 repair inh: inconclusive; NPC1 prom act: 1.78µM*

What do the screens show for `Cc1nc2ccc(NC(=O)c3cccc(S(=O)(=O)N(C)c4ccccc4)c3)cc2s1`?
Rab9 promoter act: 0.9%; SMN2 splice enh: -8.7%[1.84 µM]; FLuc modulator: -0.8%; ELG1 genotox: -9.3%; ELG1 repair inh: 18.4µM*; NPC1 prom act: -2.5%

Results for Cc1cc2c(cc3c(SCc4ccc(Cl)cc4)nnc(C)n32)o1 ?
FLuc modulator: -17.4%

What do the screens show for `CC1CCCC(C)N1C(=O)c1cc(-c2ccco2)on1` (stereo not given)?
Rab9 promoter act: 7.9%; FLuc modulator: -15.5%; ELG1 genotox: 28.6%; ELG1 repair inh: inconclusive; NPC1 prom act: 2.6%

Results for Cc1ccc(NC(=O)c2scc3c2CCCC3)cc1 ?
Rab9 promoter act: 1.78µM*; SMN2 splice enh: 1.41µM*; FLuc modulator: 0.477µM*; ELG1 genotox: 1.84µM*; ELG1 repair inh: inconclusive; NPC1 prom act: 3.98µM*

How did COCCN=c1scc(-c2ccc3c(c2)NC(=O)CO3)n1/N=C(\C)c1ccc(O)cc1 do in these assays?
Rab9 promoter act: -7.5%; FLuc modulator: -0.2%; ELG1 genotox: -12.7%; ELG1 repair inh: 18.3µM*; NPC1 prom act: 0.5%

How did Cc1c(CCC(=O)NCCCC(=O)O)c(=O)oc2cc3oc4c(c3cc12)CCCC4 do in these assays?
Rab9 promoter act: 2.4%; FLuc modulator: 19µM*; ELG1 genotox: 5.6%; ELG1 repair inh: inconclusive; NPC1 prom act: 0.3%

How did COc1ccc2nc(-c3ccc(N)cc3)[nH]c2c1 do in these assays?
Rab9 promoter act: 24.4%; SMN2 splice enh: inconclusive; FLuc modulator: 3.79µM*; ELG1 genotox: inconclusive; ELG1 repair inh: inconclusive; NPC1 prom act: inconclusive

How did CCCCOc1ccc(S(=O)(=O)Nc2cccnc2)cc1 do in these assays?
Rab9 promoter act: -6.7%; SMN2 splice enh: -73.0%; FLuc modulator: 4.6%; ELG1 genotox: -3.8%; ELG1 repair inh: -1.0%; NPC1 prom act: -5.0%

Results for O=C(NNC(=O)c1ccc(-c2ccccc2)cc1)Nc1ccccc1F ?
Rab9 promoter act: -3.2%; FLuc modulator: -0.8%; ELG1 genotox: 3.1%; ELG1 repair inh: -0.7%; NPC1 prom act: 0.1%

Results for O=C(Nc1ccc(OC(F)(F)F)cc1)c1cccc(-n2cnnn2)c1 ?
Rab9 promoter act: -6.8%; FLuc modulator: 0.1%; ELG1 genotox: -1.1%; ELG1 repair inh: -7.1%; NPC1 prom act: -2.3%

Results for COC(=O)c1noc(-c2ccc(C)cc2)n1 ?
Rab9 promoter act: -4.9%; SMN2 splice enh: 13.9%; FLuc modulator: 10.7µM*; ELG1 genotox: 1.8%; ELG1 repair inh: inconclusive; NPC1 prom act: -0.6%

Results for O=C(Nc1ccncc1)c1cc(-c2cccc(Br)c2)nc2ccccc12 ?
Rab9 promoter act: -7.0%; FLuc modulator: -26.9%; ELG1 genotox: -17.6%; ELG1 repair inh: inconclusive; NPC1 prom act: 3.3%

Results for O=C(Nc1ccccc1)c1cc2ccccc2c(=O)s1 ?
Rab9 promoter act: 2.82µM*; SMN2 splice enh: inconclusive; FLuc modulator: 10.7µM*; ELG1 genotox: -4.5%; ELG1 repair inh: inconclusive; NPC1 prom act: inconclusive

Results for O=C(NCCc1cccs1)c1cccs1 ?
Rab9 promoter act: 2.82µM*; SMN2 splice enh: inconclusive; FLuc modulator: 13.5µM*; ELG1 genotox: inconclusive; ELG1 repair inh: inconclusive; NPC1 prom act: 2.82µM*

Results for Cc1cc(=O)[nH]c(SCC(=O)Nc2nnc(SCc3ccccc3)s2)n1 ?
Rab9 promoter act: -0.7%; SMN2 splice enh: -25.7%; FLuc modulator: 13.5µM*; ELG1 genotox: -6.6%; ELG1 repair inh: -2.3%; NPC1 prom act: -6.1%

Results for COc1cccc(NC(=O)c2ccccc2-c2ccccc2C(=O)O)c1 ?
Rab9 promoter act: 1.1%; FLuc modulator: 0.9%; ELG1 genotox: -2.1%; ELG1 repair inh: -18.1%; NPC1 prom act: -1.6%

What do the screens show for `CS(=O)(=O)c1ccc2nc(NC(=O)c3ccc(Cn4cc(Br)cn4)o3)sc2c1`?
Rab9 promoter act: 19.8%; FLuc modulator: 4.78µM*; ELG1 genotox: -2.8%; ELG1 repair inh: -0.7%; NPC1 prom act: inconclusive

What do the screens show for `Cc1ccc(-c2cn(-c3ccccc3)c(=S)[nH]2)cc1C`?
Rab9 promoter act: 0.126µM*; FLuc modulator: 12µM*; ELG1 genotox: 3.26µM*; ELG1 repair inh: inconclusive; NPC1 prom act: 1.12µM*

What do the screens show for `CCc1nn2c(=O)cc(COC(=O)c3ccccc3NC(=O)C3CCCCC3)nc2s1`?
FLuc modulator: -2.2%

Results for CSCCC(NC(=O)c1cccc(C)c1)C(=O)OCN1C(=O)c2ccccc2C1=O (stereo not given) ?
Rab9 promoter act: -4.2%; FLuc modulator: -16.0%; ELG1 genotox: 1.7%; ELG1 repair inh: 26.3%; NPC1 prom act: -3.2%

Results for Cc1ccc(C(C)(O)CS(=O)(=O)Cc2ccccc2Cl)cc1 (stereo not given) ?
Rab9 promoter act: -2.7%; FLuc modulator: -3.0%; ELG1 genotox: -1.4%; ELG1 repair inh: inconclusive; NPC1 prom act: -0.4%

Screening data as filed in PubChem BioAssay.
